Inhibition data for seven compounds are collected here from ChEMBL document CHEMBL1961873, “Compounds: GSK PKIS; Assays: Nanosyn kinase panel” (2012).

SMILES strings stand for the structures.

For test [1], the target named is Tyrosine-protein kinase SYK (Homo sapiens) (UniProt P43405). The note with it: at 1 µM.
In test [2] the target is T1, Tyrosine-protein kinase Tec (Homo sapiens) (UniProt P42680).
T1 sequence (whole entry): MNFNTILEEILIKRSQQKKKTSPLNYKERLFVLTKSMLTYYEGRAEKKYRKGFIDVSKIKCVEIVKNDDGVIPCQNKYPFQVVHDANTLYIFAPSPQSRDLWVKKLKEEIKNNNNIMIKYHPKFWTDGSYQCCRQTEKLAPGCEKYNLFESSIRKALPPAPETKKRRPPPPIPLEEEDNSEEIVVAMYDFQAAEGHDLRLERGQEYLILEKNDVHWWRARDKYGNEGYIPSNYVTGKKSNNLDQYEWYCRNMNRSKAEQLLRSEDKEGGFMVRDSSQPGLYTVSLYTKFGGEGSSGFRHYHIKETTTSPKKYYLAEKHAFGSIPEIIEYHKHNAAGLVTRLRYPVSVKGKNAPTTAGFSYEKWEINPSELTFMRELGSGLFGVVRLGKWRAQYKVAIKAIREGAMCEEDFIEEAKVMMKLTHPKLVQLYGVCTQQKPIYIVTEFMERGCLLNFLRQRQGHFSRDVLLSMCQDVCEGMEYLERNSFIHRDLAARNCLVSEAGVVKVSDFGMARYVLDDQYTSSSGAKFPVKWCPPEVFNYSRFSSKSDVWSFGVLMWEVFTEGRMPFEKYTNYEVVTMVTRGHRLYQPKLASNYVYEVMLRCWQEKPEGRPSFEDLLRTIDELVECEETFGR
The note with it: at 0.1 µM.

Test [3] concerns the target T1, Tyrosine-protein kinase Tec (Homo sapiens). The note with it: at 1 µM.
The target in test [4] is Angiopoietin-1 receptor (Homo sapiens) (UniProt Q02763). The note with it: at 0.1 µM.
Test [5] shares this target. The note with it: at 1 µM.
For test [6], the target named is T2, Non-receptor tyrosine-protein kinase TNK1 (Homo sapiens) (UniProt Q13470).
T2 sequence (whole entry): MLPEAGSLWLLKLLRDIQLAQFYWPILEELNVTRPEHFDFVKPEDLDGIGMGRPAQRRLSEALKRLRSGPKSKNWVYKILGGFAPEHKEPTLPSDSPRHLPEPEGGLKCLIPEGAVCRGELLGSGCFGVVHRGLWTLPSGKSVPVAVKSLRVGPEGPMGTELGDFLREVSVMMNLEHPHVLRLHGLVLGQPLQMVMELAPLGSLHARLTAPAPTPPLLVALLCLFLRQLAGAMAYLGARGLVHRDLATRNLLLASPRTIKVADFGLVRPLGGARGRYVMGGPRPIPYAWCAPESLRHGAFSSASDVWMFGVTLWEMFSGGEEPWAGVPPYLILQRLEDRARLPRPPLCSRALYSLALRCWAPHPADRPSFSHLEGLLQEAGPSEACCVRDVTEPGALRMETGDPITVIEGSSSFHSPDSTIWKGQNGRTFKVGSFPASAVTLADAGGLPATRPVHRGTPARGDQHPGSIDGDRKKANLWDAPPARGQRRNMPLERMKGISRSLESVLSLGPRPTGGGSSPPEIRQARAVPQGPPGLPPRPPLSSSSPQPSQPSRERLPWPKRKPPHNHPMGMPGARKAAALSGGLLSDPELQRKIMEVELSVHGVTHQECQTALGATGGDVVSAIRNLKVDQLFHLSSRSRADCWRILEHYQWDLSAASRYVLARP
The note with it: at 0.1 µM.

The target in test [7] is T2, Non-receptor tyrosine-protein kinase TNK1 (Homo sapiens). The note with it: at 1 µM.
Test [8] deals with Activated CDC42 kinase 1 (Homo sapiens) (UniProt Q07912). The note with it: at 0.1 µM.
Test [9] shares this target. The note with it: at 1 µM.
Test [10] deals with High affinity nerve growth factor receptor (Homo sapiens) (UniProt P04629). The note with it: at 0.1 µM.
The target is the same in test [11]. The note with it: at 1 µM.
Test [12] deals with BDNF/NT-3 growth factors receptor (Homo sapiens) (UniProt Q16620). The note with it: at 0.1 µM.
For test [13] the target is unchanged. The note with it: at 1 µM.
The target of test [14] is NT-3 growth factor receptor (Homo sapiens) (UniProt Q16288). The note with it: at 0.1 µM.
Test [15] shares this target. The note with it: at 1 µM.
The target in test [16] is T3, Tyrosine-protein kinase TXK (Homo sapiens) (UniProt P42681).
T3 sequence (whole entry): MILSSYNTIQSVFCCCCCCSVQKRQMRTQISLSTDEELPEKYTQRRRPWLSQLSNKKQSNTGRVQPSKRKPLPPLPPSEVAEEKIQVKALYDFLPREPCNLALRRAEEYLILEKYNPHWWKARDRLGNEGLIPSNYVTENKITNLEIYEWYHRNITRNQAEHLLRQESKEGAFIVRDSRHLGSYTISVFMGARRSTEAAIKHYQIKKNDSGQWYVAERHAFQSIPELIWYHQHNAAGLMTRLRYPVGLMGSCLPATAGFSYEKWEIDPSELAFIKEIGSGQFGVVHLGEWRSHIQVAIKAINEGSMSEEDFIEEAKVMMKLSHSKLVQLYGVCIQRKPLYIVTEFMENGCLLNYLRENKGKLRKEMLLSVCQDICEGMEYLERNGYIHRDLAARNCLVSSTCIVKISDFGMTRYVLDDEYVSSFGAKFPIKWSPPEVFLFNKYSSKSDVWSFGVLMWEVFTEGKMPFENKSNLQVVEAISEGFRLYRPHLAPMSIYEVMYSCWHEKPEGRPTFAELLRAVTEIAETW
The note with it: at 0.1 µM.

For test [17], the target named is T3, Tyrosine-protein kinase TXK (Homo sapiens). The note with it: at 1 µM.
The target of test [18] is Non-receptor tyrosine-protein kinase TYK2 (Homo sapiens) (UniProt P29597). The note with it: at 0.1 µM.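 Further: each value is a mean of the inhibition readings.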
For test [19], the target named is T4, Dual specificity protein kinase TTK (Homo sapiens) (UniProt P33981).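 Further: reported figures are mean TTK inhibition at 1 µM.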
T4 sequence (whole entry): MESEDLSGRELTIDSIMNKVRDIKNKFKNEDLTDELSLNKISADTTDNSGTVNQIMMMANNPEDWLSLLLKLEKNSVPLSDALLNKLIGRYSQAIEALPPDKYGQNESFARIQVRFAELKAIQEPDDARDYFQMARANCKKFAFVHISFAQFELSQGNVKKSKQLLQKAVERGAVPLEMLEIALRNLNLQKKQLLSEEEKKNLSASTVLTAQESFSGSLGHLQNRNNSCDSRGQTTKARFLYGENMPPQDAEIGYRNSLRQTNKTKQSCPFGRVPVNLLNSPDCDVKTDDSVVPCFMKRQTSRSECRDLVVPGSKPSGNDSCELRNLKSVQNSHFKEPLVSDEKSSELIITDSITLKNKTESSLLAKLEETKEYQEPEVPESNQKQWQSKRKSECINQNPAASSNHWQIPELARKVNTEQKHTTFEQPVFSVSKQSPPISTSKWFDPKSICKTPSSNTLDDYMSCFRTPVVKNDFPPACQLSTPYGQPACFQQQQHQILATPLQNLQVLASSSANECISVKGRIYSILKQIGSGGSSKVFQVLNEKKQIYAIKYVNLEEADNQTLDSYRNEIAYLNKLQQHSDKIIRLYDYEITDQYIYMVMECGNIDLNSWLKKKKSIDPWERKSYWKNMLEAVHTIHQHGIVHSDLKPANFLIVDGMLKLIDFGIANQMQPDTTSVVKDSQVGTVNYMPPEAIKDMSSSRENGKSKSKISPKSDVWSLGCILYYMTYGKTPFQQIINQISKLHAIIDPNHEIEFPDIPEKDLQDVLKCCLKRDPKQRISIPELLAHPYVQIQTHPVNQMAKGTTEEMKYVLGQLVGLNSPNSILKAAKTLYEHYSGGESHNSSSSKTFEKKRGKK
The note with it: at 1 µM.

In test [20] the target is T5, Aurora kinase A (Homo sapiens) (UniProt O14965).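 Further: each reported value is a mean percent inhibition of Aurora-A.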
T5 sequence (whole entry): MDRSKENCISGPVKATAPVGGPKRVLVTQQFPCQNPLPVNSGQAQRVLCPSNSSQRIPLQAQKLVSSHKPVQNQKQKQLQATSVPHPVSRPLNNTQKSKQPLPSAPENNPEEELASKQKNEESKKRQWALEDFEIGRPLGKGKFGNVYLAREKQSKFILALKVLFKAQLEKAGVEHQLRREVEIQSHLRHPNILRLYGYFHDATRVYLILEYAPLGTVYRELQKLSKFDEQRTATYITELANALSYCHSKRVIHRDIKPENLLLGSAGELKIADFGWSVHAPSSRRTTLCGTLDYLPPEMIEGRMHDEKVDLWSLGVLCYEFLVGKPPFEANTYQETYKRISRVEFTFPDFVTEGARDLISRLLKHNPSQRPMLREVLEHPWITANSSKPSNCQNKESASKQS
The note with it: at 0.1 µM.

Chain of High affinity nerve growth factor receptor (Homo sapiens) (P04629 33-796 limits assumed): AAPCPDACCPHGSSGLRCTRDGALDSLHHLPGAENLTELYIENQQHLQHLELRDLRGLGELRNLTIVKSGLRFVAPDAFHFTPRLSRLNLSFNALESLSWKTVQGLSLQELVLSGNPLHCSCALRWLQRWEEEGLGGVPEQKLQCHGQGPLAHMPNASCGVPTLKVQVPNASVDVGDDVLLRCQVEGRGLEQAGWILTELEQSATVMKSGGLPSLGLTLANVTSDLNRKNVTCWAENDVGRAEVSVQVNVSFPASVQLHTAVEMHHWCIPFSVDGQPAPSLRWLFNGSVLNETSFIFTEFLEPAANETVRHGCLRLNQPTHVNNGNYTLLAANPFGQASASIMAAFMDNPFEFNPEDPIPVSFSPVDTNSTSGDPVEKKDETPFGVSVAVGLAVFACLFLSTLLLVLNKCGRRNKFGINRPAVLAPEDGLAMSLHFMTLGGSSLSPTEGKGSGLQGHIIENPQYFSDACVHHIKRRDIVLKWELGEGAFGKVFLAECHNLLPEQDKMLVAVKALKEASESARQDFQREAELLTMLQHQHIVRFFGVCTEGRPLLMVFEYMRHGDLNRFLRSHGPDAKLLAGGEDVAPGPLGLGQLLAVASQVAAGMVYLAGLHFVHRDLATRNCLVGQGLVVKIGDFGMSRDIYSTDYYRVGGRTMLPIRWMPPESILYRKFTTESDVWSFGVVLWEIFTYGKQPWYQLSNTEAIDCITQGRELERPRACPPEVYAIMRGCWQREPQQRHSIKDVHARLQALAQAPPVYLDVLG
Chain of Non-receptor tyrosine-protein kinase TYK2 (Homo sapiens) (P29597 whole entry): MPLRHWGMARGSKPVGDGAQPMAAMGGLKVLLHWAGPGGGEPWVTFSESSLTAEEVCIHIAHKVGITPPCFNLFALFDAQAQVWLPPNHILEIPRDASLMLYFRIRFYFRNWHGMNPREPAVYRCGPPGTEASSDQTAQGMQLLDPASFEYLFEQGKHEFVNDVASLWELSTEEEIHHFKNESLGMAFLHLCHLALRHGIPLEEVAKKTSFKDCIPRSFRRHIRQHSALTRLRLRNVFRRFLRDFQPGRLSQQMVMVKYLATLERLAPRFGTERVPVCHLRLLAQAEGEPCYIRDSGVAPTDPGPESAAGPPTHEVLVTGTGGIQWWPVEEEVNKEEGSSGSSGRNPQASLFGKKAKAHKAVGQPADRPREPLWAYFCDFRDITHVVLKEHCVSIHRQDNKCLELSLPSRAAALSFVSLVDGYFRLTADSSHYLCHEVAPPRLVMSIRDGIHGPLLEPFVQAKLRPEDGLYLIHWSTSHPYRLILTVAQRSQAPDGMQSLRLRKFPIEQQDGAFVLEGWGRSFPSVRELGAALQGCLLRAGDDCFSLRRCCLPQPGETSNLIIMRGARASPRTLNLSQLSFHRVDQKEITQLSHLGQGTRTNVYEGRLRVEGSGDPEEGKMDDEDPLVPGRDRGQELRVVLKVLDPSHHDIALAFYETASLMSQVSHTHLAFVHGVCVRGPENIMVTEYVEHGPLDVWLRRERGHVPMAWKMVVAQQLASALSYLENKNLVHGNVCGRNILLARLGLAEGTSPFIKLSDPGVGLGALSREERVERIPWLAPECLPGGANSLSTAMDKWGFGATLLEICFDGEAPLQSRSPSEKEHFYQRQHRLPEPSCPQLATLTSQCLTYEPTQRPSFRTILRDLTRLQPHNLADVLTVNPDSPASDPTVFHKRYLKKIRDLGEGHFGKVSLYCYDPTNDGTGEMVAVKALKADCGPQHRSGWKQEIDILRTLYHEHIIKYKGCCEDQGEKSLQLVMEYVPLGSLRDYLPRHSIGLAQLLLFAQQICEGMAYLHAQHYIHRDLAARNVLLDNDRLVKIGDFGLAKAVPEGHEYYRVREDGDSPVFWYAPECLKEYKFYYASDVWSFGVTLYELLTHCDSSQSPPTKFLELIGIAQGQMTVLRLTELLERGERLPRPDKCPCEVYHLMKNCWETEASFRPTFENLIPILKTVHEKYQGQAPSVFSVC
Chain of Angiopoietin-1 receptor (Homo sapiens) (Q02763 whole entry): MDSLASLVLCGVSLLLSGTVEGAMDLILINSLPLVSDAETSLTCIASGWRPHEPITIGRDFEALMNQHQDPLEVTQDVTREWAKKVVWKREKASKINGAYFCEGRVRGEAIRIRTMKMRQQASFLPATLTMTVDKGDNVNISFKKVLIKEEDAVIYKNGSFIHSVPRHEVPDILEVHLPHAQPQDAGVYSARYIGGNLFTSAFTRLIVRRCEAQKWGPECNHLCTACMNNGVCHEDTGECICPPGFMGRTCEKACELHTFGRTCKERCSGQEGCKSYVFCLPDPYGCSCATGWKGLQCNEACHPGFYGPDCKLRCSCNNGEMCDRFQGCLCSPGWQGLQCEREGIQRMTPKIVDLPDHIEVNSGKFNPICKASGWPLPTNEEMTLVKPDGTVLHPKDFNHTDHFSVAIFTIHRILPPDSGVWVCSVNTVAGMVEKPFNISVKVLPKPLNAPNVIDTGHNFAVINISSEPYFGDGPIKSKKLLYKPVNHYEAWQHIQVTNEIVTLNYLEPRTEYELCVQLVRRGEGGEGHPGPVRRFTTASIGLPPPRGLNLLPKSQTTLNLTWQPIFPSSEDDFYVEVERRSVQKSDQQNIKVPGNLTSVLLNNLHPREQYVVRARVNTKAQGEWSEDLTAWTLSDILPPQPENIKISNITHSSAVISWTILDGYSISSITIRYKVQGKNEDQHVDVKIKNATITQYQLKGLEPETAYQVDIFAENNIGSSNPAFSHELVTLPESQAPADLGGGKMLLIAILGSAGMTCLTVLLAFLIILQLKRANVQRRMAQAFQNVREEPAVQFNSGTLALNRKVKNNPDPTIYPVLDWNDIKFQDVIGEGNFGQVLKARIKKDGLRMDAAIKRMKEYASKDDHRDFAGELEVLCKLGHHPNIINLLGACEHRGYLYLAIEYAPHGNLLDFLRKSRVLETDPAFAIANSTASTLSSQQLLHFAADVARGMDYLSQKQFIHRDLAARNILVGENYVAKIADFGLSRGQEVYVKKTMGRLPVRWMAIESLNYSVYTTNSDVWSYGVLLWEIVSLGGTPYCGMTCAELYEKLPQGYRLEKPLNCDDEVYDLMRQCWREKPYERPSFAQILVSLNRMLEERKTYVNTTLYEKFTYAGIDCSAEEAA
Chain of NT-3 growth factor receptor (Homo sapiens) (Q16288 32-839 limits assumed): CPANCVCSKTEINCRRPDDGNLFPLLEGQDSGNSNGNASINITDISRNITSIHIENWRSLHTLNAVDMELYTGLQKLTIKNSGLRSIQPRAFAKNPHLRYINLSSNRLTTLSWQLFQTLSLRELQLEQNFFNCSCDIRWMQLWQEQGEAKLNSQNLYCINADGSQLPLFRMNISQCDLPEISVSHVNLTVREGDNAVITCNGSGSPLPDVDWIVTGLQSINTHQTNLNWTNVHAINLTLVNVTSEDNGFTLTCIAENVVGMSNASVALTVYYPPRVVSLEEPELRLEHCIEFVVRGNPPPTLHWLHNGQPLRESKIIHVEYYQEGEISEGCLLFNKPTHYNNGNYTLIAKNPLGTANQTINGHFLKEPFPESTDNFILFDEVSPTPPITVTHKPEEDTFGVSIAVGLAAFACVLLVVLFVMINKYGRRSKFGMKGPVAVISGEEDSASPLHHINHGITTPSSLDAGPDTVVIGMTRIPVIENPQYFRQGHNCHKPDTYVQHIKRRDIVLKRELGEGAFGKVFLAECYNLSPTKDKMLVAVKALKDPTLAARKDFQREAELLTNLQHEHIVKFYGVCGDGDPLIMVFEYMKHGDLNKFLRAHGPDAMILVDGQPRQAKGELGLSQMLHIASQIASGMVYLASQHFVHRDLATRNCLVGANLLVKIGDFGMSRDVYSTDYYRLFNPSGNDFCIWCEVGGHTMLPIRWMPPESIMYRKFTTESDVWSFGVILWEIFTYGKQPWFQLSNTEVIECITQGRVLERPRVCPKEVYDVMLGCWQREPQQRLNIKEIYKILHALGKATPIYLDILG
Chain of Activated CDC42 kinase 1 (Homo sapiens) (Q07912 whole entry, looked up): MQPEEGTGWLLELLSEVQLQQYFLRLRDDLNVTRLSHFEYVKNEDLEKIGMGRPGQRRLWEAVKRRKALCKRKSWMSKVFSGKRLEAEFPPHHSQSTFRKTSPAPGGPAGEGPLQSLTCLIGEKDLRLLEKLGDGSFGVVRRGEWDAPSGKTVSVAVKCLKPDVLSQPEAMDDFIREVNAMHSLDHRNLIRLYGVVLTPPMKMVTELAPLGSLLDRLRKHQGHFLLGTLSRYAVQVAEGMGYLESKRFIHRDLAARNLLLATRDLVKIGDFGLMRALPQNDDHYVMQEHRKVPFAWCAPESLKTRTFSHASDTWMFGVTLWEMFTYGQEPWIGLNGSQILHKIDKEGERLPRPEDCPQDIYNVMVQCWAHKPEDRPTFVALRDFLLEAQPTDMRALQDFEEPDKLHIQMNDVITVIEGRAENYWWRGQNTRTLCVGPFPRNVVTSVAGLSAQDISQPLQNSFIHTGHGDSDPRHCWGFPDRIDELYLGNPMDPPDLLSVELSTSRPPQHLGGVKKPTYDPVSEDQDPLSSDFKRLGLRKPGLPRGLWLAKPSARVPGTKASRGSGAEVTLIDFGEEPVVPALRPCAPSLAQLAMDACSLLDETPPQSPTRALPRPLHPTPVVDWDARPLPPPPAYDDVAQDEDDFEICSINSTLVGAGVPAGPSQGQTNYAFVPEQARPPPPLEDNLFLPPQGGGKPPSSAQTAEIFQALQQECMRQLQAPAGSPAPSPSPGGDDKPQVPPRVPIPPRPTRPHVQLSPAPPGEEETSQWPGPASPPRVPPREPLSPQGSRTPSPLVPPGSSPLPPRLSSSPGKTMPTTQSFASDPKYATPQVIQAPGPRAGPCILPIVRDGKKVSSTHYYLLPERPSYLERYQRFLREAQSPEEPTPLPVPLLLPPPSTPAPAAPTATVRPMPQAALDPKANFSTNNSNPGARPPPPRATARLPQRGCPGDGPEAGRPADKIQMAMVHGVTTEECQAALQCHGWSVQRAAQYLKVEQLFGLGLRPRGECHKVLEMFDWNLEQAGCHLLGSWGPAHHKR

For the compound `NC(=O)c1cccc(Nc2nccc(Nc3cccc(F)c3)n2)c1`, the inhibition in [1] is -2.49%; in test [2], 6.51%; in test [3], 34.3%; in test [4], 1.74%; in [5] it was 10.1%; in test [6] it was 6.18%. Further, the inhibition in test [7] was 44.3%; in test [8], 2.29%; in test [9], 22.2%; in test [10], 1.89%; in test [11] it was 2.65%; in test [12] it was 1.46%. Also, the inhibition in test [13] was 14.8%; in test [14] it was -1.62%; in test [15], 5.94%; in test [16], 6.53%; in [17], 29%; in test [18], 3.52%. The values for the inhibition in test [19] and in [20] were 6.29% and 14.9%, respectively.

In the case of `Cc1ccc(NC(=O)CC2CC2)cc1-c1ccc(C(=O)NCC2CC2)cc1`, the inhibition in [1] is 0.5%; in test [2], 5.07%; in test [3], 8.67%; in [4], 2.75%; in test [5], 6.74%; in test [6], 2.27%. Further, the inhibition is 10.1% in test [7]; 0.82% in test [8]; 3.94% in [9]; 3.3% in test [10]; 1.04% in test [11]; 1.14% in test [12]. In addition, the inhibition in test [13] was 3.38%; in [14], 2.32%; in [15], 4.16%; in [16], 3.64%; in test [17], 5.85%; in [18] it was -4.51%. Also, the results for the inhibition in test [19] and in [20] were 7.66% and 4.04%, respectively.

Turning to `COc1cc2ncn(-c3cc(OCc4ccccc4S(C)(=O)=O)c(C#N)s3)c2cc1OC`, the inhibition in test [1] was -2.95%; in test [2], 7.94%; in [3] it was 35.5%; in test [4], 5.63%; in [5], 14.6%; in test [6] it was 38.6%. Further, the inhibition in [7] stood at 77.9%; in [8] it was 6.02%; in test [9], 38%; in test [10] it was 5.48%; in test [11], 18.8%; in test [12], 15%. Also, the inhibition in test [13] was 57.2%; in test [14], 12.9%; in test [15], 56.1%; in [16], 10.8%; in test [17], 42.5%; in test [18], -7.35%. Also, the values for the inhibition in test [19] and in test [20] were 11.1% and 12.4%, respectively.

Consider `Nc1nccc(-c2c(-c3ccc(F)cc3)nn3cc(C(F)(F)F)ccc23)n1`, for which the inhibition was -1.5% in [1]; 0.64% in test [2]; 4.1% in test [3]; 1.2% in test [4]; 3.87% in test [5]; 2.37% in test [6]. In addition, the inhibition in test [7] is -0.22%; in test [8], -0.73%; in test [9] it was 0.6%; in [10], -2.97%; in test [11] it was -4.55%; in test [12], 0.39%. Also, the inhibition in [13] was 0.48%; in test [14] it was 0.11%; in [15], 1.1%; in [16] it was 0.11%; in test [17], 6.52%; in test [18] it was -4.56%. The inhibition was 4.23% in test [19] and 0.97% in test [20].

Regarding `NC(=O)c1sc(-n2cnc3ccccc32)cc1OCc1ccccc1Br`, the inhibition in test [1] is -0.37%; in test [2] it was 4.6%; in test [3], 4.76%; in test [4], 2%; in test [5], 6.42%; in test [6], 2.8%. The inhibition is 18.9% in test [7]; 0.68% in test [8]; 1.87% in test [9]; 1.54% in [10]; 5.34% in test [11]; 3.05% in [12]. Also, the inhibition in test [13] is 4.07%; in test [14] it was 1.79%; in test [15], 3.41%; in test [16], 3.34%; in test [17], 5.57%; in test [18], -1.33%. The inhibition was 13% in [19] and 3.86% in [20].

For the compound `O=S(=O)(CCOCc1ccc(-c2ccc3ncnc(Nc4ccc(OCc5cccc(F)c5)c(Cl)c4)c3c2)o1)c1ccccc1`, the inhibition in test [1] amounted to 1.2%; in test [2], 0.41%; in test [3], 0.9%; in [4], 3.25%; in [5], 2.48%; in test [6] it was 1.59%. For the same compound, the inhibition is 5.35% in test [7]; -0.03% in test [8]; -0.95% in [9]; -0.1% in test [10]; 3.9% in test [11]; 2.42% in test [12]. In addition, the inhibition is 2.72% in test [13]; 0.35% in [14]; 0.31% in [15]; -0.26% in [16]; 2.63% in test [17]; -3.63% in test [18]. Also, the inhibition in test [19] amounted to 11%; in [20], 1.6%.

In the case of `NS(=O)(=O)c1ccc(Nc2cc(-c3cccc(O)c3)n[nH]2)cc1`, the inhibition in [1] is -0.51%; in [2], 5.22%; in [3], 5.56%; in test [4], 4.05%; in test [5], 3.13%; in [6], 4.11%. Also, the inhibition in test [7] stood at 7.43%; in [8], 1.36%; in test [9] it was 2.01%; in test [10] it was 4.76%; in [11], 10.5%; in [12], 5.48%. For the same compound, the inhibition is 12.6% in test [13]; 5.55% in [14]; 14.4% in [15]; 2.77% in [16]; 2.95% in test [17]; -9.08% in test [18]. The values for the inhibition in [19] and in [20] were 0.24% and 3.17%, respectively.
